Vc quorum ag-1: inducers of Vibrio cholerae quorum light production without autoinducers; 350,000 compounds, 0.16% hits; AID 588436; activation, % at 18.7 µM; V. cholerae BH1578 lux reporter, luminescence, 6 h; in the data active means activation mostly above about 9.7%, no sharp cut-off
Yp Topo-I inh: Y. pestis Topo-I inhibition via cleavage products. 360,000 compounds, 0.064% hits. activity, % at 10 µM. AID 504884. Y. pestis Topo-I cleavage product accumulation, plate reader; in the data active means activity above about 50%, passing the limit was not always enough
PrP UTR inh: suppresses PrP 5' UTR mRNA reporter expression; cell-based PrP 5' UTR mRNA reporter, plate reader; inhibition, % (no concentration beside the values); 340,000 compounds, 0.35% hits; in the data active means inhibition above about 52%; further: 0 = median of the neutral control wells
TcdB inh: blocks C. difficile toxin B glycohydrolase activity; P18177; TcdB glycohydrolase enzymatic assay, plate reader; inhibition, % at 9.99 µM; 350,000 compounds, 0.24% hits; in the data active means inhibition above about 10%
Mtb UGM inh: Mtb UDP-galactopyranose mutase inhibition; AID 504406; 320,000 compounds, 0.06% hits; purified UGM, fluorescence polarization probe displacement; inhibition, % at 10 µM; P9WIQ1; in the data active means inhibition above about 10%, passing the limit was not always enough
Target sequence (P9WIQ1 whole entry, looked up): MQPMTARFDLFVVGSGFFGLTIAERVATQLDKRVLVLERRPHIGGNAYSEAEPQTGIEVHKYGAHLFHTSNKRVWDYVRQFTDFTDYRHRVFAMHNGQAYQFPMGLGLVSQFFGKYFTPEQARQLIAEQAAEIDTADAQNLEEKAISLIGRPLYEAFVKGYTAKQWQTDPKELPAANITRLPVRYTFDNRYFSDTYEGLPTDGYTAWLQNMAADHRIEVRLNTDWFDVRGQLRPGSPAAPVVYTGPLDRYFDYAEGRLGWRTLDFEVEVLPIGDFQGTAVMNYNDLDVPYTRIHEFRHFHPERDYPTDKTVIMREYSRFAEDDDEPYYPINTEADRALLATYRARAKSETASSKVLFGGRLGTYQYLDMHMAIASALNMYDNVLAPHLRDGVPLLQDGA
Vc quorum ag-2: inducers of V. cholerae quorum light production without autoinducers | shares compounds with Vc quorum ag-1 | V. cholerae BH1578 lux reporter, luminescence, 6 h | activation, % at 50 µM | 620 tested, under 10 active | AID 602243; call rule not given here
HeLa 24h tox: HeLa cell viability loss at 24 h | AID 624140 | CellTiter-Glo ATP luminescence | shares compounds with Vc quorum ag-1 | activity change, negative = cytotoxicity, % at 35 µM | 25 tested, under 10 active;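 active means signal drop with fitted half-maximal concentration at or below twice the highest valid dose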
Starred values were filed as active, the others as inactive; i = inactive; nt = no result given. A selection: hits, their analogues and other compounds. The true share with any hit is near 0.65%.

SMILES	Vc quorum ag-1	Yp Topo-I inh	PrP UTR inh	TcdB inh	Mtb UGM inh	Vc quorum ag-2	others
COc1ccccc1CNC(=O)c1ccc(S(=O)(=O)N(C)c2ccccc2)cc1	14	21	-25	-1	nt	0
CCn1nc(NC(=O)c2ccco2)c2cc3ccccc3nc21	40*	2	-7	nt	-3	216
COC(=O)C1CCN(C(=O)CN(C)Cc2ccc(C(C)(C)C)cc2)CC1	41*	14	-11	-1	-1	11
Cc1ccc(S(=O)(=O)Nc2ccc3c(c2)C(=O)N([C@H](C)CO)C[C@H](C)[C@@H](CN(C)C(=O)Nc2ccc4c(c2)OCO4)OCCCC[C@H](C)O3)cc1	nt	nt	nt	1	nt	nt
ON=C1c2ccccc2-c2ccccc21	-1	-7	4	-2	2	nt
CC(C)(C)OC(=O)NCCCC(CCCNC(=O)OC(C)(C)C)C(=O)O	12	-7	-12	nt	-3	0
CC(C)(C)OC(=O)NCCCCCO	i	3	-21	2	4	nt
CCC(CC)c1nnc(NC(=O)COc2ccc3c(C)cc(=O)oc3c2)s1	25	-5	nt	nt	6	0
CC(=O)c1c(C)[nH]c(C(=O)OCC(=O)Nc2cc(S(=O)(=O)N3CCCC3)ccc2Cl)c1C	i	13	-27	nt	-2	nt
Cc1ccc(S(=O)(=O)N2Cc3ccccc3CC2C(=O)Nc2ccc3c(c2)OCO3)cc1 (stereo not given)	3	1	-37	nt	0	2
CCOC(=O)C1=C(C)NC(SC)=NC1c1ccc(OC)cc1 (stereo not given)	25	-1	-12	nt	0	0
COc1ccc(Cl)cc1NC(=O)COC(=O)c1ccc(C)o1	nt	14	-47	1	1	i	HeLa 24h tox=-7
CCc1ccc(C(=O)Nc2nnnn2CC)cc1	nt	nt	nt	nt	nt	nt	HeLa 24h tox=-5
O=C(N[C@@H]1CC[C@@H](CC(=O)N2CCCCC2)O[C@@H]1CO)c1ccc2c(c1)OCO2	nt	nt	nt	-1	nt	nt
COc1ccc(Cl)cc1NC(=O)COC(C)=O	-1	-13	-12	1	0	nt
Clc1ccc(-c2cc(COc3ccc4ccccc4c3)no2)cc1	12	-4	3	nt	1	0
CCC(=O)N(C)C[C@@H]1Oc2ncc(/C=C/c3ccccc3)cc2C(=O)N([C@H](C)CO)C[C@H]1C	nt	nt	nt	0	nt	nt
COc1ccc(CCNC(=O)C(=O)NCC2CCCN2S(=O)(=O)c2ccc(OC)cc2)cc1 (stereo not given)	29*	28	-15	0	0	0
CN(Cc1ccc(C(C)(C)C)cc1)C(=O)C1CCN(C(=O)Nc2ccccc2)CC1	0	28	-18	3	-2	nt
CN(C)C(=O)c1cccc(-c2ccc3c(c2)[C@H]2[C@H](CCN2C(=O)c2cnccn2)[C@H](CO)N3)c1	nt	nt	nt	-1	nt	nt
COc1ccc2c3c(n(C)c2c1)[C@H](CO)N(C(=O)CN(C)C)CC31CCN(C(=O)CN(C)C)CC1	nt	nt	nt	-3	nt	nt
CC(=O)c1cccc(NC(=O)COC(=O)Cc2ccc(Cl)cc2)c1	14	-10	-2	0	nt	0
CO[C@H]1CN(C)C(=O)c2ccc(NS(C)(=O)=O)cc2OC[C@H](C)N(CC2CC2)C[C@@H]1C	nt	nt	nt	1	nt	nt
O=C(Nc1nc2cc3c(cc2s1)OCO3)c1ccco1	0	6	52	1	nt	nt
COc1ccccc1NC(=O)COC(=O)c1ccc(C)cc1	nt	nt	nt	nt	nt	nt	HeLa 24h tox=-7
CN(C)c1nc(N)ncc1-c1ccc(Oc2ccccc2)cc1	53*	8	-10	0	-3	7
Cc1cccc(C(=O)N2CCC(c3nc(-c4ccc(S(=O)(=O)N5CCOCC5)cc4)no3)CC2)c1	i	10	-60	nt	1	nt
CN1C(=O)c2cc(NS(C)(=O)=O)ccc2OC[C@H]2O[C@@H](CC(=O)NCc3ccc(-c4ccccc4)cc3)CC[C@H]21	nt	nt	nt	1	nt	nt
O=C(NCc1nc2ccccc2[nH]1)C1=C[C@H](c2ccc(Br)cc2)C[C@H](OCCCCO)O1	nt	nt	nt	-1	nt	nt
